Experimental data published in the supplement of paper PMC7411054.
Counter-ions that a name gives are not always drawn.

Assays:
Assay in all cases: lowest phenotypically active concentration; higher = less potent
Conditions in all cases: treatment time: 24 h
HepG2-ACTB-RAB5A = test system: HepG2-ACTB-RAB5A
Outline: (§1)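 Fifteen gene-edited A549, HepG2 and WPMY1 reporter lines (BFP segmentation plus GFP and RFP/FusionRed markers) were treated at 0.3, 1, 3 or 9 µM for 24 h, four wells each, then imaged live. Live-cell features per well were normalised to DMSO control wells. Deviation required ≥3 of 4 wells beyond the 95th percentile of DMSO Euclidean distances, and reproducibility required median replicate Pearson correlation above the 95th percentile of non-replicates. Phenotypic activity needed both criteria.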

HepG2-CANX-COX4 = test system: HepG2-CANX-COX4
Outline: as §1

HepG2-GM130-SQSTM1 = test system: HepG2-GM130-SQSTM1
Outline: as §1

HepG2-TP53BP1-CLTA = test system: HepG2-TP53BP1-CLTA
Outline: as §1

HepG2-TUBA1B-RELA = test system: HepG2-TUBA1B-RELA
Outline: as §1

WPMY1-ACTB-RAB5A = test system: WPMY1-ACTB-RAB5A
Outline: as §1

WPMY1-CANX-COX4 = test system: WPMY1-CANX-COX4
Outline: as §1

WPMY1-GM130-SQSTM1 = test system: WPMY1-GM130-SQSTM1
Outline: as §1

WPMY1-TP53BP1-CLTA = test system: WPMY1-TP53BP1-CLTA
Outline: as §1

WPMY1-TUBA1B-RELA = test system: WPMY1-TUBA1B-RELA
Outline: as §1

Row | SMILES | lowest phenotypically active concentration (HepG2-ACTB-RAB5A) [µM] | lowest phenotypically active concentration (HepG2-CANX-COX4) [µM] | lowest phenotypically active concentration (HepG2-GM130-SQSTM1) [µM] | lowest phenotypically active concentration (HepG2-TP53BP1-CLTA) [µM] | lowest phenotypically active concentration (HepG2-TUBA1B-RELA) [µM] | lowest phenotypically active concentration (WPMY1-ACTB-RAB5A) [µM] | lowest phenotypically active concentration (WPMY1-CANX-COX4) [µM] | lowest phenotypically active concentration (WPMY1-GM130-SQSTM1) [µM] | lowest phenotypically active concentration (WPMY1-TP53BP1-CLTA) [µM] | lowest phenotypically active concentration (WPMY1-TUBA1B-RELA) [µM]
1 | COc1cc2c(NC3CCN(C(C)C)CC3)nc(N3CCC(F)(F)CC3)nc2cc1OCCCN1CCCC1 | ≤ 0.3 | 1 | ≤ 0.3 | 1 | ≤ 0.3 | 1 | 1 | ≤ 0.3 | 1 | 1
2 | COc1cc(N2CCC(N3CCN(C)CC3)CC2)ccc1Nc1ncnc(Nc2ccccc2S(=O)(=O)C(C)C)n1 | 9 | 3 | 9 | 9 | 9 | 9 | 3 | 9 | 9 | 9
3 | CC(=O)O[C@H]1C(=O)[C@@]2(C)[C@H]([C@H](OC(=O)c3ccccc3)[C@]3(O)C[C@H](OC(=O)[C@H](O)[C@@H](NC(=O)c4ccccc4)c4ccccc4)C(C)=C1C3(C)C)[C@]1(OC(C)=O)CO[C@@H]1C[C@@H]2O [paclitaxel] | ≤ 0.3 | ≤ 0.3 | ≤ 0.3 | ≤ 0.3 | ≤ 0.3 | ≤ 0.3 | 9 | ≤ 0.3 | ≤ 0.3 | ≤ 0.3
4 | CCC1(O)CC2CN(CCc3c([nH]c4ccccc34)C(C(=O)OC)(c3cc4c(cc3OC)N(C)C3C(O)(C(=O)OC)C(OC(C)=O)C5(CC)C=CCN6CCC43C65)C2)C1 (stereo not given) [Vinblastine sulfate] | ≤ 0.3 | ≤ 0.3 | ≤ 0.3 | 1 | ≤ 0.3 | ≤ 0.3 | ≤ 0.3 | ≤ 0.3 | ≤ 0.3 | ≤ 0.3
5 | CC[C@]1(O)C[C@@H]2CN(CCc3c([nH]c4ccccc34)[C@@](C(=O)OC)(c3cc4c(cc3OC)N(C=O)[C@H]3[C@@](O)(C(=O)OC)[C@H](OC(C)=O)[C@]5(CC)C=CCN6CC[C@]43[C@@H]65)C2)C1 [vincristine] | ≤ 0.3 | ≤ 0.3 | ≤ 0.3 | ≤ 0.3 | ≤ 0.3 | ≤ 0.3 | ≤ 0.3 | ≤ 0.3 | ≤ 0.3 | ≤ 0.3
6 | CCN(CC)c1ccc(/C=N/NC(=O)c2ccncc2)c(O)c1 | ≤ 0.3 | ≤ 0.3 | ≤ 0.3 | ≤ 0.3 | 1 | ≤ 0.3 | ≤ 0.3 | ≤ 0.3 | ≤ 0.3 | 1
7 | Nc1ncn([C@@H]2O[C@H](CO)[C@@H](O)[C@H]2O)c(=O)n1 [5-Azacytidine] | ≤ 0.3 | ≤ 0.3 | ≤ 0.3 | ≤ 0.3 | 1 | 3 | 3 | 1 | 3 | 3
8 | CN[C@H]1CC[C@@H](c2ccc(Cl)c(Cl)c2)c2ccccc21 [sertraline] | 3 | 9 | 3 | 3 | 3 | 3 | 3 | 3 | 3 | 3
9 | O=C(Cc1ccc(-c2ccc(OCCN3CCOCC3)cc2)cn1)NCc1ccccc1 | ≤ 0.3 | ≤ 0.3 | ≤ 0.3 | ≤ 0.3 | ≤ 0.3 | ≤ 0.3 | ≤ 0.3 | ≤ 0.3 | ≤ 0.3 | ≤ 0.3
10 | Cc1cc(/N=N/c2ccc(S(=O)(=O)Nc3ccccn3)cc2)c(N)cc1O | 9 | 3 | 3 | 9 | 9 | 3 | 9 | 3 | 9 | 9
11 | NC1(C(=O)N[C@@H](CCO)c2ccc(Cl)cc2)CCN(c2ncnc3[nH]ccc23)CC1 | 3 | 3 | 1 | 1 | 1 | 1 | 1 | 1 | 1 | 1
12 | CCc1cc(-c2n[nH]c(C)c2-c2ccc3c(c2)OCCO3)c(O)cc1O | 3 | 3 | 3 | 3 | 9 | 3 | 3 | 3 | 3 | 3
13 | O=C1Nc2ccc(F)cc2C1=C1Nc2ccccc2C1=NO [5'-Fluoroindirubinoxime] | ≤ 0.3 | ≤ 0.3 | 1 | 1 | 1 | 1 | ≤ 0.3 | 1 | ≤ 0.3 | 1
14 | c1ccc2c(c1)Cc1c(Nc3ccc4c(c3)OCCO4)n[nH]c1-2 | 3 | 3 | 9 | 3 | 3 | 3 | 3 | 3 | 3 | 3
15 | Oc1ccc(-c2nc(-c3ccc(F)cc3)c(-c3ccncc3)[nH]2)cc1 | 3 | 1 | ≤ 0.3 | 1 | 3 | 9 | 9 | 3 | 9 | 3
16 | CN1CC[C@H](c2c(O)cc(O)c3c(=O)cc(-c4ccccc4Cl)oc23)[C@H](O)C1 [Flavopiridol hydrochloride] | ≤ 0.3 | ≤ 0.3 | ≤ 0.3 | ≤ 0.3 | ≤ 0.3 | ≤ 0.3 | ≤ 0.3 | ≤ 0.3 | ≤ 0.3 | ≤ 0.3
17 | C[C@@H](N)[C@H]1CC[C@H](C(=O)Nc2ccncc2)CC1 | 3 | 1 | 1 | 1 | 3 | 1 | 1 | 1 | 9 | 1
18 | C/C=C1\NC(=O)[C@H]2CSSCCC=C[C@H](CC(=O)N[C@H](C(C)C)C(=O)N2)OC(=O)[C@H](C(C)C)NC1=O | ≤ 0.3 | ≤ 0.3 | ≤ 0.3 | ≤ 0.3 | ≤ 0.3 | ≤ 0.3 | ≤ 0.3 | ≤ 0.3 | ≤ 0.3 | ≤ 0.3
19 | CN(C)C1CCN(C(=O)c2ccc(NC(=O)Nc3ccc(-c4nc(N5CCOCC5)nc(N5CCOCC5)n4)cc3)cc2)CC1 | ≤ 0.3 | ≤ 0.3 | ≤ 0.3 | ≤ 0.3 | ≤ 0.3 | ≤ 0.3 | ≤ 0.3 | ≤ 0.3 | ≤ 0.3 | ≤ 0.3
20 | Cc1noc(C)c1-c1cc(O)cc(C(O)c2ccccc2)c1 (stereo not given) | 3 | 3 | 3 | 3 | 3 | 3 | 3 | 1 | 3 | 3
21 | COc1cc2c(cc1-c1c(C)noc1C)ncc1[nH]c(=O)n([C@H](C)c3ccccn3)c12 [I-BET 151 dihydrochloride] | 1 | 3 | 3 | 3 | 3 | 3 | 3 | 3 | 3 | 3
22 | CC1=C(C(=O)Nc2cc3cn[nH]c3cc2F)C(c2ccc(C(F)(F)F)cc2)CC(=O)N1 (stereo not given) | ≤ 0.3 | ≤ 0.3 | ≤ 0.3 | ≤ 0.3 | ≤ 0.3 | ≤ 0.3 | ≤ 0.3 | ≤ 0.3 | 3 | ≤ 0.3
23 | Cc1ccc(C(=O)N(CCCN)[C@@H](c2oc3cc(Cl)ccc3c(=O)c2Cc2ccccc2)C(C)C)cc1 | ≤ 0.3 | ≤ 0.3 | ≤ 0.3 | ≤ 0.3 | ≤ 0.3 | ≤ 0.3 | 3 | ≤ 0.3 | ≤ 0.3 | ≤ 0.3
